# Only some compounds are listed: those with a hit (about 6.7% of all), similar ones and a draw of the others.
# BoNT A protease = BoNT/A light chain protease inhibitors, primary screen, biochemical, flow cytometry, MLPCN library; multiplex microsphere protease substrate cleavage; AID 588499, 2011; actives 0.17% (n = 360,000); Botulinum neurotoxin type A light chain protease (Clostridium botulinum A str. ATCC 3502); inhibition, % at 10 µM; further: plate controls were buffer without enzyme for full effect and enzyme alone for no effect
# BoNT F protease = BoNT/F light chain protease inhibitors, primary screen, biochemical, flow cytometry, MLPCN library; Botulinum neurotoxin type F light chain protease (Clostridium botulinum); Multiplex microsphere protease cleavage assay; inhibition, % at 10 µM; actives 0.22% (n = 360,000); in the data active means inhibition above about 35%, passing the limit was not always enough; inconclusive means no clear call, values can overlap the other calls; further: plate controls were buffer without enzyme for full effect and enzyme alone for no effect
# Anthrax LF inh2 = Bacillus anthracis LF protease inhibitors, primary screen, biochemical, multiplex microsphere, MLPCN library; Lethal factor (Bacillus anthracis), P15917; multiplex microsphere protease cleavage assay; inhibition, % at 10 µM; actives 0.12% (n = 360,000); further: plate controls were buffer without enzyme for full effect and enzyme alone for no effect
# GDH-TPI counter = GDH-TPI coupling enzyme inhibitors, primary screen, artefact control for M. tuberculosis FBA inhibitor project, biochemical, absorbance, full deck | GDH-TPI coupled enzyme counterscreen, NADH absorbance | inhibition, % at 4.8 µM | actives 1.2% (n = 360,000); in the data active means inhibition above about 30%;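 further: 0% = DMSO wells and 100% = wells lacking the enzyme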
# Mtb FBA inh = Mtb FBA enzyme inhibitors, primary screen, biochemical, fluorescence, strain H37Rv. purified M. tuberculosis FBA, fluorescence read-out. inhibition, % at 1 µM. actives 2.3% (n = 360,000); in the data active means inhibition above about 27%;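 further: 0% = vehicle and 100% = reference inhibitor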
# Target sequence (P9WQA3 whole entry, looked up): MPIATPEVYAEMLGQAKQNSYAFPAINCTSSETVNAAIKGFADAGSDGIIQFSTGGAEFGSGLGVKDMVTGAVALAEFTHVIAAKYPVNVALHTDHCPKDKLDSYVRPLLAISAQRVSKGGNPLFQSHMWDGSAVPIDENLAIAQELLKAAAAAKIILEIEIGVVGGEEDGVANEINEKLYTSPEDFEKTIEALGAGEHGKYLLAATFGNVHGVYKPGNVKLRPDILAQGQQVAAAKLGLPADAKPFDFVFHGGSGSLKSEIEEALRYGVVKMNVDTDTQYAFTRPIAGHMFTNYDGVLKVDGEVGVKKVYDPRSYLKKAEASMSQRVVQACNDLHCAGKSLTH
# Bead autofluor = compound fluorescence in toxin protease inhibitor counterscreen. compound autofluorescence counterscreen, microsphere flow cytometry; hits give high values. fluorescence intensity (concentration not given with the values). actives 3.1% (n = 360,000). AID 624483; in the data active means fluorescence intensity above about 16000; inconclusive means no clear call, values can overlap the other calls
# * hit, by the source's call; u = inconclusive; + = active, no number. Unless noted, no stated cut-off is given here; in the data, active means inhibition above about 30%; inconclusive means no clear call, values can overlap the other calls; inactive means below that.
SMILES,BoNT A protease,BoNT F protease,Anthrax LF inh2,GDH-TPI counter,Mtb FBA inh,Bead autofluor
Cc1nc(C)c(C(=O)N/N=C/c2cn(C)c3ccccc23)s1,0,-13,5,34*,-2,4327
Cc1ccc2nc(-c3cccc(-c4cccc(Cl)c4)c3)c(NCc3ccccc3)n2c1,-1,-8,-10,12,21,4106
C/C(N)=C(/C#N)C(=O)COC(=O)COc1ccc(Cl)cc1C,0,2,-3,15,1,21745*
O=C(Nc1ccc(F)cc1)c1ccc(-n2ccnc2)nc1,1,0,-4,-2,4,22409*
CCC1(C)Cc2ccccc2-c2nc(NCCO)n(-c3ccccc3)c(=O)c21 (stereo unspecified),0,-5,-5,13,176*,16333*
COc1ccc(/C=C/c2ccc3c(Br)ccc(O)c3n2)cc1,0,-14,-12,14,0,3014
Cc1ccc(S(=O)(=O)NCCOc2nc(N3CCOCC3)nc(N3CCOCC3)n2)cc1,2,5,4,-4,3,21551*
O=C(NCc1nc2ccccc2[nH]1)c1ccc(S(=O)(=O)N2CCOCC2)cc1,1,-24,-9,9,2,2285
Cc1ccc2c(c1)N(Cc1ccccc1)C(=O)C(C)O2 (stereo unspecified),0,-2,-6,9,-3,3856
COc1cc2c(cc1/C=C/C(=O)O)OC(C)C2 (stereo unspecified),1,-3,-2,4,+,4657
Cc1ccc(C2C(C#N)=C(N)SC(N)=C2C#N)cc1,12,9,7,7,1,11739
CCOC(=O)C1C(=O)NC(N2CCN(c3ccccc3)CC2)=NC1c1ccccc1 (stereo unspecified),-2,-2,1,10,3,23474*
CC(C)OC(=O)N(C)C[C@@H]1OCc2cnnn2CCCC(=O)N([C@@H](C)CO)C[C@@H]1C,0,2,-4,5,1,3665
COc1ccc(OCC(O)CN2CCC(CN3C(=O)c4cccc5cccc(c45)C3=O)CC2)cc1 (stereo unspecified),-2,5,4,45*,23,3893
CCC1NC(C(=O)O)Cc2c1[nH]c1ccccc21 (stereo unspecified),2,-4,11,11,47*,4880
O=C1C=C(N(CCO)CCO)C2(CCCCC2)O1,u,-7,-8,12,0,22987*
COc1ccc(CNC(=O)c2ccc(S(=O)(=O)N3CCOCC3)cc2)cc1,1,-2,-4,8,-3,u
Cc1ccc(NC(=O)C(NC2CCCc3ccccc32)c2ccccc2)cc1Cl (stereo unspecified),0,3,-1,9,0,2079
CCCCCn1c(CN2CCN(C)CC2)nc2c1c(=O)n(C)c(=O)n2C,0,-7,-4,4,-2,5551
O=C1[C@@H]2Cc3ccccc3CN2C(=O)N1c1cccc(F)c1,0,-5,1,-8,-1,8983
CCOc1cc(/C=C(\C#N)C(=O)Nc2ccccn2)ccc1O,-2,-4,0,11,-10,6311
O=C(O)c1ccc(-n2nc(C(F)(F)F)c3c2-c2ccoc2CC3)cc1,-6,-6,1,-6,3,21579*
CC(C)(C)C1CCC(C(=O)OCC(=O)N2CCN(C(=O)c3ccco3)CC2)CC1 (stereo unspecified),0,-2,0,0,1,2963
O=C(Cn1nc(-c2ccccc2)ccc1=O)Nc1ccc(-n2cnnn2)cc1,0,-7,4,5,2,4745
Cn1cnnc1SCC(=O)NCCc1ccccc1,-3,-6,-3,-4,-2,23752*
SMILES,BoNT A protease,BoNT F protease,Anthrax LF inh2,GDH-TPI counter,Mtb FBA inh,Bead autofluor
CC(C)c1nc(Cl)c(C#N)c2c1COC(C)(C)C2,u,u,11,5,1,3410
COCCn1c(SCC(=O)Nc2cccc(OC)c2)nnc1-c1ccccc1,-2,-8,0,2,0,8103
COc1ccc2c(c1OC)c(=O)n1c3ccc(OC(C)C(=O)NCCCN4CCOCC4)cc3c3ccnc2c31 (stereo unspecified),0,-4,3,3,153*,5739
COc1ccc2oc(C(=O)CCC(=O)O)c(N)c2c1,-1,-11,4,28,20,6091
CC(=O)c1ccc(NC(=O)c2cnn3ccccc23)cc1,-1,2,-1,36*,2,6475
O=C(CSc1nnc(COc2ccc(Cl)cc2Cl)o1)Nc1ccccn1,-1,-3,2,-3,0,4716
CC(NC(=O)c1cc(-c2ccc3c(c2)OCO3)nc2ccccc12)C(C)(C)C (stereo unspecified),1,-2,1,23,0,21612*
NC(=O)C1CCN(C(=O)C(=O)c2cn(CC(=O)N3CCCCCC3)c3ccccc23)CC1,39*,17,39*,11,-2,7217
Cn1c(=O)c2cc(S(=O)(=O)NCCC(=O)NCCc3ccc(Cl)cc3)ccc2n(C)c1=O,-2,-5,0,4,-2,17176*
Cc1cc(C)nc(N2CCC(C(=O)NC3CCCc4ccccc43)CC2)n1 (stereo unspecified),6,8,0,-2,8,19820*
COC(=O)CSc1nnc(CNC(=O)c2ccc(S(=O)(=O)N3CCOCC3)cc2)n1C,0,1,2,3,8,2007
CNc1ccc(-c2ccccc2OC)cn1,-1,2,-5,22,114*,2978
O=C/C(=C\Nc1ccc(C(=O)N2CCOCC2)cc1)c1nc2ccccc2o1,-1,-6,3,30,-4,3996
COc1ccccc1/C=C/c1nc(C#N)c(N(C)C)o1,-3,u,6,9,+,4563
COc1ccc(CCNc2oc(-c3ccc(OC)c(OC)c3)nc2C#N)cc1,-2,-23,-6,36*,+,8750
C#CCN(C[C@@H]1[C@@H](OC(=O)NCc2ccccc2F)[C@@H](OC(=O)NCc2ccccc2F)Cn2c(=O)n(CCCCCC)c(=O)n21)S(=O)(=O)c1ccc(C)cc1,0,-2,4,16,-3,3437
CCn1c(C)nc2c(=O)oc3ccccc3c21,1,2,-1,8,1,21816*
COc1ccc(Cc2nc(C(=O)Nc3ccc(OC)cc3)cs2)cc1,0,u,-6,0,4,3790

# Screens: PubChem, several laboratories
